Source: PubChem BioAssay
Rows were chosen to be rich in hits. Some 2.3% of all compounds tested hit in one or more screens of this group.
LMP1 NFkB inh: Epstein-Barr LMP1 NF-kappaB reporter inhibition; LMP1-induced NF-kappaB luciferase reporter cells, luminescence; inhibition, % at 12.5 µM; 350,000 tested, 0.69% active; in the data active = inhibition above about 41%
Gli-Sufu block: blocks Gli-Sufu signaling in a luciferase reporter; Sufu-KO-LIGHT fibroblasts, Gli luciferase reporter luminescence; inhibition, % at 5 µM; 340,000 tested, 0.74% active;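 active = inhibition above about 55%, limit read from the data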
697 NFkB inh: lowers PMA/ionomycin-induced NF-kB signal in 697 B cells; 697 B-cell NF-kB luciferase reporter, 16 h; inhibition, % at 4 µM; 330,000 tested, 0.33% active; AID 435022; in the data active = inhibition above about 35%
Shn3 3UTR inh: Schnurri-3 reporter inhibition in Clone20 osteoblasts. 360,000 tested, 0.52% active. inhibition, % at 12.5 µM. Clone20 osteoblast Shn3 3'UTR firefly luciferase, 24 h. AID 588674;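 active = mean inhibition of at least 75% with every replicate also reaching 75%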
Jurkat NFkB inh: inhibitors of the PMA/ionomycin-induced NF-kB reporter in Jurkat cells. PMA/ionomycin-induced NF-kB luciferase reporter, luminescence. inhibition, % at 4 µM. 330,000 tested, 0.53% active. AID 435003; in the data active = inhibition above about 50%
TRPM1 prom inh: reduces MITF-dependent TRPM1 promoter luciferase signal; AID 488899; 330,000 tested, 0.83% active; SK-MEL-5 TRPM1 promoter luciferase, 24 h; inhibition, % at 12.5 µM;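 active = mean inhibition across replicates of 60% or more, whatever share of single replicates reaches that level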
697 NFkB conf: inhibitors of the PMA/ionomycin-induced NF-kB reporter in 697 B cells, retest; AID 449746; 2,000 tested, 35% active; shares compounds with 697 NFkB inh; 697 B-cell NF-kB luciferase, 16 h; inhibition, % at 4 µM; in the data active = inhibition mostly above about 28%, no sharp cut-off; inactive = mostly below about 22%
A number is an active result; . = inactive; / = not tested or not shown.

SMILES | LMP1 NFkB inh | Gli-Sufu block | 697 NFkB inh | Shn3 3UTR inh | Jurkat NFkB inh | TRPM1 prom inh | 697 NFkB conf
COc1ccccc1/C=C1/SC(=S)N(CCC(=O)Nc2cccnc2)C1=O | . | . | 35.4 | . | . | . | 27.9
CC(=O)Nc1ccc(S(=O)(=O)Oc2ccc3c(c2)C(C)=CC(C)(C)N3)cc1 | / | / | . | / | . | / | .
CC(=O)Nc1c(C)ccc2nsnc12 | . | . | . | . | . | . | /
COc1cccc(C2C(C#N)=C(N)OC(C(C)(C)C)=C2C#N)c1 (stereo not drawn) | . | . | 36 | . | . | . | .
COc1ccccc1-c1nc(C#N)c(N2CCN(c3ccccc3)CC2)o1 | . | . | 36.6 | . | . | . | .
COc1cc(/C=N/NC(=O)c2ccc(-n3cccc3)cc2)ccc1O | . | . | 43 | . | . | . | .
O=S(=O)(c1cnc(Cl)c(Cl)c1)N1CCCc2ccccc21 | . | . | 43 | . | . | . | 37
O=C1NCCOC(=O)[C@H](Cc2ccc(F)cc2)C/C=C\C[C@H]1CC(=O)N(CCO)Cc1ccccc1 | . | . | . | . | . | . | /
CN1C(=O)c2ccc(NC(=O)c3c(C(=O)O)cccc3[N+](=O)[O-])cc2C1=O | . | . | . | . | . | / | /
COc1ccccc1N(/N=C1\Sc2ccccc2C1=O)C(C)=O | . | . | . | . | . | . | .
O=C(Nc1cccc(NC(=O)c2ccc(-c3cccc(Br)c3)o2)c1)c1ccco1 | . | . | . | . | . | . | /
COc1ccccc1NC(=O)C(=O)N/N=C(\C)CC(=O)Nc1ccccn1 | . | / | . | . | . | . | /
CCCNC(=O)CCn1nc(-c2ccc(Cl)cc2)c2ccccc2c1=O | . | . | . | . | . | . | /
Brc1ccc(-c2nc(-c3cccnc3)no2)o1 | . | . | . | . | . | . | /
Cc1ccc(NC(=O)O/N=C/c2c(C)nn(C(C)(C)C)c2C)cc1Cl | 75 | . | 63 | / | . | 83 | 78
Cc1csc2ncc(C(=O)Nc3cccc(C(F)(F)F)c3)c(=O)n12 | . | . | . | . | . | . | /
C[C@H](CO)N1C[C@H](C)[C@@H](CN(C)Cc2ccc(C(=O)O)cc2)Oc2c(NS(=O)(=O)c3ccccc3)cccc2C1=O | . | . | . | . | . | . | /
CCCN1C(=S)c2ccccc2C1c1ccccc1 (stereo not drawn) | . | . | . | . | . | . | /
CCc1ccc(/C=C2/SC(=S)N(CCC(=O)Nc3cccc(C(=O)O)c3)C2=O)cc1 | . | . | 50 | . | . | . | 59
CCOC(=O)Cc1csc(NC(=S)NC(=O)c2ccc(Cl)cc2)n1 | . | . | 45 | . | . | . | 76
COc1cccc(NC(=O)C(=O)NCC2CCCN2S(=O)(=O)c2ccccc2)c1 (stereo not drawn) | . | . | . | . | . | . | /
O=C(CN1CCCc2ccccc21)NCc1ccccc1Cl | . | . | . | . | . | . | /
COc1cccc(/C=N/NC(=O)c2ccc(N3CCCC3=O)cc2)c1 | . | . | . | . | . | . | .
COc1ccc(NC(=O)Nc2nc(C(N)Cc3ccc(C(F)(F)F)cc3)cs2)cc1 (stereo not drawn) | / | / | / | . | / | / | /
Cc1ccc(C)c(NS(=O)(=O)c2ccc(-c3ccc(=O)[nH]n3)o2)c1 | . | . | . | . | . | . | /
SMILES | LMP1 NFkB inh | Gli-Sufu block | 697 NFkB inh | Shn3 3UTR inh | Jurkat NFkB inh | TRPM1 prom inh | 697 NFkB conf
CC(=O)c1ccc(S(=O)(=O)N(C)C(C)CCc2ccco2)cc1 (stereo not drawn) | . | . | . | . | . | . | /
OCCN1CCOCCOc2ccccc2OCCOCC1 | . | . | . | . | . | . | /
O=C(Nc1ccc2oc(-c3ccccc3Cl)nc2c1)c1ncn[nH]1 | . | . | . | . | . | . | .
O=C(CNC(=O)c1ccccc1)OCc1ccc([N+](=O)[O-])cc1 | . | . | . | . | . | . | /
CC(C)c1c(C(=O)N/N=C/c2ccncc2)nnn1-c1nonc1N | . | . | . | . | . | . | /
Cc1cc(-n2c(C)cc(C(=O)COc3cccnc3[N+](=O)[O-])c2C)no1 | . | . | . | . | . | . | /
Cc1cc(C(=O)NCc2cc(F)cc3c2OCOC3)nn1C | . | . | . | . | . | . | /
COc1ccc(CC(=O)Nc2ccc(N3CCOCC3)cc2)cc1S(=O)(=O)N1CCOCC1 | . | . | 39 | . | . | . | .
Cc1c(OCc2ccc(C(=O)O)cc2)ccc2c(-c3ccccc3)cc(=O)oc12 | . | . | 37 | . | . | . | .
Cc1cccc(NC(=S)Nc2cccc(C)n2)n1 | . | . | . | . | . | . | /
COc1cc2nc(Nc3ccc(F)cc3)nc(N)c2cc1OC | . | . | . | . | . | . | /
COc1ccccc1/C=C1\SC(=S)N(CCC(=O)NC2=NCCS2)C1=O | . | . | 35.4 | . | . | . | 48.0
O=C(N/N=C/c1cn(-c2ccccc2)nc1-c1cc2ccccc2o1)c1cccnc1 | . | . | . | . | . | . | /
CCOC(=O)C(Oc1ccc2c(-c3ccc(OC)cc3)cc(=O)oc2c1C)c1ccccc1 (stereo not drawn) | . | . | . | . | . | . | /
Cc1nc(Nc2ccc(C(=O)O)cc2)sc1-c1ccccc1 | . | . | . | . | . | . | .
O=c1c(C=NCCCO)c(-c2ccccc2)[nH]n1-c1nc2ccccc2s1 | . | . | 37 | . | . | . | 41
COc1ccc(OCC(=O)Nc2ccc(C)cc2)cc1 | . | . | . | . | . | . | /
CN(c1ccc(Cl)cc1)c1cc(=O)n(C)c2ccccc12 | . | . | . | . | . | . | /
C/C(=N\NC(=S)NC1CCCCC1)c1ccc(Cl)c(Cl)c1 | . | . | . | . | . | . | /
CN(C)c1ccc(/C=C(\C#N)c2ccccn2)cc1 | 59.7 | . | . | . | . | 68.3 | .
Cc1cc(C(=O)CCl)c(C)n1-c1cccc([N+](=O)[O-])c1 | . | . | 40 | . | . | . | .
CCc1ccc(/C=C2\SC(=S)N(CCC(=O)NC3=NCCS3)C2=O)cc1 | / | / | 71.1 | / | . | / | 38.1
O=C(CNc1ccc2ccccc2c1)N/N=C/c1ccc([N+](=O)[O-])o1 | . | . | . | . | . | . | /
Cc1ccc2nc(NC(=O)c3ccc4ncsc4c3)sc2c1 | . | . | . | . | . | . | /
COCCCNC(=O)c1ccccc1Oc1ccccc1 | . | . | . | . | . | . | /
O=Nc1c(-c2c(O)[nH]c3cc(Br)ccc23)[nH]c2ccccc12 | . | . | . | . | . | . | .
